Measured values published in the supplement of paper PMC12494721.
Structures can show the parent of a compound that is named as a salt.

tested on: Clostridium sporogenes DSM 1664; assay: fold change of Tryptamine concentration vs plate DMSO controls (fold change (ratio)); higher = more amine produced, active = hit call of the paper (significant change in both replicates, either direction); details: incubation time: 27 h, anaerobic, 37 °C;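 for the amine columns active = adjusted P below 0.05 in both replicates with a change the same way and a mean fold change under 0.8 or over 1.25; inactive = the rest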
Outline: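 Each value is the fold change relative to DMSO-only wells on the same plate. Four gut bacterial strains were grown anaerobically in mGAM at 37 °C for 27 h in 80 µL wells, starting at OD 0.1 before a 1:1 dilution, with compounds at 20 µM final (sweeteners 50 µM). Whole cultures were extracted with cold acetonitrile/methanol containing 0.1% formic acid, centrifuged, and amines were quantified by LC–triple-quadrupole MS (dynamic MRM) against external calibration curves with within-batch drift correction. Values are means of 2 biological replicates.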

Fold change of Tryptamine concentration, inactive:
C[C@H](O)[C@H](O)[C@H]1CNc2[nH]c(N)nc(=O)c2N1 [Sapropterin dihydrochloride] (20 µM) 0.972
CCN(CC)CCNC(=O)c1cc(S(C)(=O)=O)ccc1OC [Tiapride hydrochloride] (20 µM) 0.999
CNCCCN1c2ccccc2CCc2ccccc21 [Desipramine hydrochloride] (20 µM) 0.982
COc1ccccc1OCC(O)CN1CCN(CC(=O)Nc2c(C)cccc2C)CC1 (configuration not stated) [Ranolazine] (20 µM) 1.03
CC(=O)c1ccc2c(c1)N(CCCN1CCC(CCO)CC1)c1ccccc1S2 [Piperacetazine] (20 µM) 1.32
Cn1cc(C(=O)Nc2ccc(F)cc2-c2ccc(Cl)c(Cl)c2)c(C(F)F)n1 (20 µM) 1.01
Nc1nc(=O)[nH]cc1F [Flucytosine] (20 µM) 0.924
O=c1oc2cc(O)ccc2s1 [Tioxolone] (20 µM) 1.05
CCN1C(=O)NC(c2ccccc2)C1=O (configuration not stated) [Ethotoin] (20 µM) 0.942
C=C1/C(=C\C=C2/CCC[C@]3(C)[C@@H]([C@H](C)/C=C/[C@@H](O)C4CC4)CC[C@@H]23)C[C@@H](O)C[C@@H]1O [Calcipotriene] (20 µM) 0.952
COc1ccc([C@@H]2Sc3ccccc3N(CCN(C)C)C(=O)[C@@H]2OC(C)=O)cc1 [Diltiazem hydrochloride] (20 µM) 1.03
N#Cc1ccc(C(c2ccc(C#N)cc2)n2cncn2)cc1 [Letrozole] (20 µM) 0.988
Clc1ccc(CSC(Cn2ccnc2)c2ccc(Cl)cc2Cl)cc1 (configuration not stated) [Sulconazole nitrate] (20 µM) 1
NC(=O)c1ncn([C@@H]2O[C@H](CO)[C@@H](O)[C@H]2O)n1 [Ribavirin] (20 µM) 1.01
CC(C)NCC(O)c1cc(O)cc(O)c1 (configuration not stated) [Metaproterenol sulfate] (20 µM) 1.03
Cc1ccccc1C(=O)Nc1ccc(C(=O)N2CCCC(O)c3cc(Cl)ccc32)c(C)c1 (configuration not stated) [Tolvaptan] (20 µM) 0.919
CC(C)(C)NC(=O)[C@H]1CC[C@H]2[C@@H]3CC[C@H]4NC(=O)C=C[C@]4(C)[C@H]3CC[C@]12C [Finasteride] (20 µM) 0.973
O=c1n(CCCN2CCN(c3cccc(Cl)c3)CC2)nc2ccccn12 [Trazodone hydrochloride] (20 µM) 0.988
NNc1nncc2ccccc12 [Hydralazine hydrochloride] (20 µM) 0.967
CN(C/C=C/c1ccccc1)Cc1cccc2ccccc12 [Naftifine hydrochloride] (20 µM) 0.99
N=c1nc(N2CCCCC2)cc(N)n1O [Minoxidil] (20 µM) 0.937
C=CC[C@@H]1/C=C(\C)C[C@H](C)C[C@H](OC)[C@H]2O[C@@](O)(C(=O)C(=O)N3CCCC[C@H]3C(=O)O[C@H](/C(C)=C/[C@@H]3CC[C@@H](O)[C@H](OC)C3)[C@H](C)[C@@H](O)CC1=O)[C@H](C)C[C@@H]2OC [Tacrolimus Monohydrate] (20 µM) 1.02
